The full data set covers some 6,500 targets. This sample favours those with a hit. About 2% of all pairs of compound and target were hits.
What follows are targets tested with COC(=O)C#Cc1ccccc1 [methyl 3-phenylpropiolate] (assay: log2 ratio of iodoacetamide-alkyne labeling of the cysteine site, DMSO over compound (competition); higher = stronger covalent engagement of the cysteine by the compound, active = 1 or more). Settings: 500 µM; treatment time 1 h; system: HEK293T cell lysate.
Outline: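 The log2 competition ratio per cysteine is defined as mean reporter intensity in control channels over mean reporter intensity in compound channels. Lysate from HEK293T cells (2 mg/mL) received electrophile (500 µM) or vehicle for 1 h at ambient temperature, followed by iodoacetamide alkyne for 1 h. Samples were clicked to sCIP-TMT reagents, pooled, trypsin-digested overnight at 37 °C, streptavidin-enriched, acid-eluted and run on Orbitrap Eclipse LC-MS/MS with FAIMS, with quantification in FragPipe. Three replicates with duplicate channels were used, and any cysteine quantified in only one replicate was excluded.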

UniProt Q9BQ67, sequence (Q9BQ67 whole entry, looked up): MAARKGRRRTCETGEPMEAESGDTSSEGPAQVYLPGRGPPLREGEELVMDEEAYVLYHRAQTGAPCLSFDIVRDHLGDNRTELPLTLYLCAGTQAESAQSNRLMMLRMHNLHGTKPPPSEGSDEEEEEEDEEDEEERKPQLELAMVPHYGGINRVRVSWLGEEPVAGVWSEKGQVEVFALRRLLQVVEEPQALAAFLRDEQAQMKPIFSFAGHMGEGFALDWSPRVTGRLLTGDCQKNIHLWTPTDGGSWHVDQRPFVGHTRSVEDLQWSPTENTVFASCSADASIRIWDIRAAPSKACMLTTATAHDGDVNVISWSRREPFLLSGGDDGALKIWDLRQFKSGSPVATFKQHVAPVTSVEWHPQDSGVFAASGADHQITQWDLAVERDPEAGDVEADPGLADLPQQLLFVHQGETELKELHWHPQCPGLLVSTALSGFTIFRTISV
UniProt Q8N201, sequence (Q8N201 whole entry, looked up): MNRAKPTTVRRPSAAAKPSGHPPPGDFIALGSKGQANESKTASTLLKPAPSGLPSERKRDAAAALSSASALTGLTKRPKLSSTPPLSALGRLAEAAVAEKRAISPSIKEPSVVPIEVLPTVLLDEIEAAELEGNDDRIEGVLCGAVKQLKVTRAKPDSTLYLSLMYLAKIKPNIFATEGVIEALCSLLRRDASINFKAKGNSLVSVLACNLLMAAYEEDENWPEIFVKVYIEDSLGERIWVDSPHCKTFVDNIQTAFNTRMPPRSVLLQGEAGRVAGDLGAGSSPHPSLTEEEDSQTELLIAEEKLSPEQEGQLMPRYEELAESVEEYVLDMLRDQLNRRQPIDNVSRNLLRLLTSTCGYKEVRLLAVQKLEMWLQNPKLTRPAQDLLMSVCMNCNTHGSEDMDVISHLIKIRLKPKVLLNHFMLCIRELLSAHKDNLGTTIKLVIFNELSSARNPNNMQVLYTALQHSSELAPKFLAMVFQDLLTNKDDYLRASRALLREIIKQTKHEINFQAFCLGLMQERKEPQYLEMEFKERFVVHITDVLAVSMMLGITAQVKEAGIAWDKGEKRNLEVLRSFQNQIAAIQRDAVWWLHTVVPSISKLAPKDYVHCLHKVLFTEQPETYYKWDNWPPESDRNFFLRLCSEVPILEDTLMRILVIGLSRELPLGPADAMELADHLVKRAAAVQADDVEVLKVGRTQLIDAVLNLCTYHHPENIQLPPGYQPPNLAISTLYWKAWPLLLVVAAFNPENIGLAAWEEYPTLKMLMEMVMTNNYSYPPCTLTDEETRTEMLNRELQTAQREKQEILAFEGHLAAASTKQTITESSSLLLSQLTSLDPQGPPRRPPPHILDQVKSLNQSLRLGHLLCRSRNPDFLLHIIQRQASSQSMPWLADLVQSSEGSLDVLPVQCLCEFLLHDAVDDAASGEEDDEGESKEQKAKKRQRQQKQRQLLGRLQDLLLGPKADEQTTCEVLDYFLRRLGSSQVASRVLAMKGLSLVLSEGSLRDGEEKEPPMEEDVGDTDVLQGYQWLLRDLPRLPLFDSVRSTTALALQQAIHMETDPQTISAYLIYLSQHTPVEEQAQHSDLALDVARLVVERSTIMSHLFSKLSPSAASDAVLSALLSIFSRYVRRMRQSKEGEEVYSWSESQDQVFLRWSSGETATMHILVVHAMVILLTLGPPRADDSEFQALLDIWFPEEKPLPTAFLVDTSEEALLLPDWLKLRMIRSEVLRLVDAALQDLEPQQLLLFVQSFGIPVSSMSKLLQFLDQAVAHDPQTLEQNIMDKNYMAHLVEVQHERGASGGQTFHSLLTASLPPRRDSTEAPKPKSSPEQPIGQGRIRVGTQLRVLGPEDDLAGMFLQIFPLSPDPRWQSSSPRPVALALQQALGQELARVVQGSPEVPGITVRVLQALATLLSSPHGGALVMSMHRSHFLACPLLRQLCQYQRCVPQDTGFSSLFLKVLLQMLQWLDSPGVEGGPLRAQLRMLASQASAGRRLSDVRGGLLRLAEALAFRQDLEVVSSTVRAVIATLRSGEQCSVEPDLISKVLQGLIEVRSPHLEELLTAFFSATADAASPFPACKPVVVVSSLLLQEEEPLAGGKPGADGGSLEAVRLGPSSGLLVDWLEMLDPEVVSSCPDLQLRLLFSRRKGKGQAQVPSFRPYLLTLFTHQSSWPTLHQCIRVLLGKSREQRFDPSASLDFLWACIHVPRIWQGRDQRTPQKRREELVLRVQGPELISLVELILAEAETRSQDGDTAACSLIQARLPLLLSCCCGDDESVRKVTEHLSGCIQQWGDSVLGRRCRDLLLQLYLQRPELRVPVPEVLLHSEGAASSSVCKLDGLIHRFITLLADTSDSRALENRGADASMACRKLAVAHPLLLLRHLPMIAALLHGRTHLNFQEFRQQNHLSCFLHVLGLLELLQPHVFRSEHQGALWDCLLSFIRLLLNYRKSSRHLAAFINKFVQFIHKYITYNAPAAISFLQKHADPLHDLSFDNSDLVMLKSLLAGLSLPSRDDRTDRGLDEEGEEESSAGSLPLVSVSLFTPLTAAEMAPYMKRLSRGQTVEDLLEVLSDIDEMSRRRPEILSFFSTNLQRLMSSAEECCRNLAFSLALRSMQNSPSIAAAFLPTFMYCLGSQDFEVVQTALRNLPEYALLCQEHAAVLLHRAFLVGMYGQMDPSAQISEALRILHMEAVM
UniProt Q8NEC7, sequence (Q8NEC7 whole entry): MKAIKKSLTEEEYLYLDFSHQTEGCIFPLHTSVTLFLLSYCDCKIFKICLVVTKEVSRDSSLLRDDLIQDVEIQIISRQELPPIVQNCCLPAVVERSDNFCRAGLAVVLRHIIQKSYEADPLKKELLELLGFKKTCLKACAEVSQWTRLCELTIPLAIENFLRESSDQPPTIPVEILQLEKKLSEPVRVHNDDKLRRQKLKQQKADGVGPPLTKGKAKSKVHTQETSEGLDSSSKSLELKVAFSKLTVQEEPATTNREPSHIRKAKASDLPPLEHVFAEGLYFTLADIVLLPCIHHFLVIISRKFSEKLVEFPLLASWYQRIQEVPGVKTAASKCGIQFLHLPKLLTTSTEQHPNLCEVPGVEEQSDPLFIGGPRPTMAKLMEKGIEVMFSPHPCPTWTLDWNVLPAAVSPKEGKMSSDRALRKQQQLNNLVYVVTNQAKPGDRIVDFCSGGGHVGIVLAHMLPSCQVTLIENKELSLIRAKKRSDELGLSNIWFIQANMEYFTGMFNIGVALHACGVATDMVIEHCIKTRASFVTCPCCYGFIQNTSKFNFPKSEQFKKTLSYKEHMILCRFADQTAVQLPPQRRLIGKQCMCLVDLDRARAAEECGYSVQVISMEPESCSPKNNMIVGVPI
UniProt Q9BQG0, sequence (Q9BQG0 whole entry, looked up): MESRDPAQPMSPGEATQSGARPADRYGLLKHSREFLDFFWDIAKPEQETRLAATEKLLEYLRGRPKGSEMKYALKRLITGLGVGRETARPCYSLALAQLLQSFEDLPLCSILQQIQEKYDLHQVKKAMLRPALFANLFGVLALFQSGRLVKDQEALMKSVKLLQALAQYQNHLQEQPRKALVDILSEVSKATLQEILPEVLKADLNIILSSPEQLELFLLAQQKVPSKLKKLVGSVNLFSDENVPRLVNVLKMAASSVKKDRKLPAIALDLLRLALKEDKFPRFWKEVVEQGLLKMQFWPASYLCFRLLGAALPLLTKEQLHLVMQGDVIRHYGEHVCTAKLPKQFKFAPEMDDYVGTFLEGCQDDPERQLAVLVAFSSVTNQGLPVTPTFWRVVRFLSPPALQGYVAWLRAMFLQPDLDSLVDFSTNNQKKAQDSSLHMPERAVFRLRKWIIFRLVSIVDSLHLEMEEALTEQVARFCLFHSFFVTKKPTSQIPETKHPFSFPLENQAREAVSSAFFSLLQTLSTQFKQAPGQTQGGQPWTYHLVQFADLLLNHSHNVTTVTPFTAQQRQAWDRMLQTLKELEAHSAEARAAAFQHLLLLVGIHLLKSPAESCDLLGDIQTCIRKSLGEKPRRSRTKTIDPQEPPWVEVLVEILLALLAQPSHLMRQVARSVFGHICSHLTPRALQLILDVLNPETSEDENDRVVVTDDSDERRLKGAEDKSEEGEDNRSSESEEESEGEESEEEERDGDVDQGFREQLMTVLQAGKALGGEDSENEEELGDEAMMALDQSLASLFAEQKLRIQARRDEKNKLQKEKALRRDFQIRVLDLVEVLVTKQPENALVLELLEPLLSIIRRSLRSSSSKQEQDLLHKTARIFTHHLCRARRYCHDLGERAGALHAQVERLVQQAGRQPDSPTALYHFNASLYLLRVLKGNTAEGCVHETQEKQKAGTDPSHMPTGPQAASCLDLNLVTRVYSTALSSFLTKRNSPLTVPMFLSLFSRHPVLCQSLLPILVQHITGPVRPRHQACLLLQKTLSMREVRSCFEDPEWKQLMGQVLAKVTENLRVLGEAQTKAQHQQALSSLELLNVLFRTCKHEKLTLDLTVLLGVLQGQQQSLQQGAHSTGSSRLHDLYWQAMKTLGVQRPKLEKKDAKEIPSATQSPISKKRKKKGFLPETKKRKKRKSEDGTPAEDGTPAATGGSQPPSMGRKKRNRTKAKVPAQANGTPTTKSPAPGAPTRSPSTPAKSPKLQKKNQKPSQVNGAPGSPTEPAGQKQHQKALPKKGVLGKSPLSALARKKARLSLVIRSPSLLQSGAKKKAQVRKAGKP

Target | log2 ratio of iodoacetamide-alkyne labeling
ACD C406 (UniProt Q96AP0) | 0.713 (inactive)
PNKP C516 (UniProt Q96T60) | 0.166 (inactive)
ISOC2 C84 (UniProt Q96AB3) | 0.179 (inactive)
RDH10 C272 (UniProt Q8IZV5) | 0.324 (inactive)
FLAD1 C496 (UniProt Q8NFF5) | 1.06 (active)
PHF6 C28 (UniProt Q8IWS0) | 0.287 (inactive)
SEC14L1 C258 (UniProt Q92503) | 0.208 (inactive)
UniProt Q8NBJ5_C412 | 0.133 (inactive)
MED12 C83 (UniProt Q93074) | 0.457 (inactive)
PARG C515 (UniProt Q86W56) | 1.16 (active)
GSTCD C335 (UniProt Q8NEC7) | 0.19 (inactive)
APIP C97 (UniProt Q96GX9) | 0.129 (inactive)
EXOC6 C28 (UniProt Q8TAG9) | 0.489 (inactive)
DPF1 C149 (UniProt Q92782) | 0.289 (inactive)
CCDC50 C85 (UniProt Q8IVM0) | 0.455 (inactive)
MYBBP1A C942 (UniProt Q9BQG0) | 0.523 (inactive)
HSDL2 C11 (UniProt Q6YN16) | 0.0294 (inactive)

Target | log2 ratio of iodoacetamide-alkyne labeling
MAP1S C841 (UniProt Q66K74) | 0.464 (inactive)
UBR2 C1619 (UniProt Q8IWV8) | 0.0476 (inactive)
CNN2 C175 (UniProt Q99439) | 1.04 (active)
RSBN1L C280 (UniProt Q6PCB5) | 0.649 (inactive)
GRWD1 C299 (UniProt Q9BQ67) | 0.364 (inactive)
FTSJ3 C197 (UniProt Q8IY81) | 0.103 (inactive)
CPPED1 C54 (UniProt Q9BRF8) | 1.01 (active)
INTS1 C643 (UniProt Q8N201) | 0.127 (inactive)
CCT7 C158 (UniProt Q99832) | 0.152 (inactive)
UniProt Q7Z4H7_C885 | 0.286 (inactive)
SND1 C96 (UniProt Q7KZF4) | 0.115 (inactive)
SETD7 C200 (UniProt Q8WTS6) | 0.34 (inactive)
NIPBL C1795 (UniProt Q6KC79) | -0.189 (inactive)
C15orf39 C367 (UniProt Q6ZRI6) | 1.32 (active)
AKAP1 C389 (UniProt Q92667) | 1.15 (active)
UniProt Q8WYL5_C626 | 1.19 (active)
GPKOW C394 (UniProt Q92917) | -0.0148 (inactive)

— the supplement of paper PMC11006884
